# Measured values from the supplement of paper PMC10849652.
# About 8,800 targets were measured; listed, in parts, are those with a hit and a random draw of the rest. About 0.5% of all pairs of compound and target were hits.
# Compound: c1ccc([C@@H]2C[C@H]2NC2CCNCC2)cc1
# Experiment: log2 fold change, soluble protein after heating vs DMSO (PISA); higher = thermal stabilisation; K562 lysate, 10 uM; active = over 0.2 and 3.5 SD of the protein, either way, in both replicates (recomputed)
# Method in brief: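 Thermal stability, expressed as log-two fold change relative to solvent controls, is given from duplicates. Crude K562 extract in PBS pH 7.4 with 1 mM MgCl2, at 1 mg/mL protein, was treated with 10 μM compound for 30 min and heated in aliquots for 3 min across 48°C-58°C. After pooling, adjustment to 0.5% NP-40 at 4°C and centrifugation at 21,000xg for 90 min, supernatant protein was measured by TMTpro 16plex LC-MS/MS with channel sums equalised.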
# UniProt Q9BZV1, sequence (Q9BZV1 whole entry, looked up): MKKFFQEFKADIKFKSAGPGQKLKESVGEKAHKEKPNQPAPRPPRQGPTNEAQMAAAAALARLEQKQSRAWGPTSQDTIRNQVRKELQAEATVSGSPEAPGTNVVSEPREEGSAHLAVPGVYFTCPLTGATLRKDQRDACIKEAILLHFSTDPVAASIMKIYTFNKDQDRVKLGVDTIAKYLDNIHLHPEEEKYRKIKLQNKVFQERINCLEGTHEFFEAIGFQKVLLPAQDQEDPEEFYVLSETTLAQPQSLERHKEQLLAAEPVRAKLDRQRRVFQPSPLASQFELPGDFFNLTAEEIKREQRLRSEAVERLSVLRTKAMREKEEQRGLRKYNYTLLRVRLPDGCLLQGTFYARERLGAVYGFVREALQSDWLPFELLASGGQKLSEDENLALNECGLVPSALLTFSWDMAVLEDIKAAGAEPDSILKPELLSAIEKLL
# UniProt Q13509, sequence (Q13509 whole entry, looked up): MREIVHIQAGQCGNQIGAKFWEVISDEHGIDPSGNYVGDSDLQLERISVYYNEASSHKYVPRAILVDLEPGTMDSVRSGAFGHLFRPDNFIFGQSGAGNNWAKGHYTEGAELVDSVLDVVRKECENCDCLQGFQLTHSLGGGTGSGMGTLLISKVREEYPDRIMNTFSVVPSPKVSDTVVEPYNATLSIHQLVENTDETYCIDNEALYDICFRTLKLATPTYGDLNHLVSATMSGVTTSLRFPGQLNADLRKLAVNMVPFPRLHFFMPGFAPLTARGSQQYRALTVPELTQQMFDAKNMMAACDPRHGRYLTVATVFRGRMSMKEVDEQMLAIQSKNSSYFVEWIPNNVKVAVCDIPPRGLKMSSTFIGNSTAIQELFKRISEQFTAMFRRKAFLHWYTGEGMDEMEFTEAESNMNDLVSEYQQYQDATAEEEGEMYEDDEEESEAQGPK
# UniProt Q5TEJ8, sequence (Q5TEJ8 whole entry, looked up): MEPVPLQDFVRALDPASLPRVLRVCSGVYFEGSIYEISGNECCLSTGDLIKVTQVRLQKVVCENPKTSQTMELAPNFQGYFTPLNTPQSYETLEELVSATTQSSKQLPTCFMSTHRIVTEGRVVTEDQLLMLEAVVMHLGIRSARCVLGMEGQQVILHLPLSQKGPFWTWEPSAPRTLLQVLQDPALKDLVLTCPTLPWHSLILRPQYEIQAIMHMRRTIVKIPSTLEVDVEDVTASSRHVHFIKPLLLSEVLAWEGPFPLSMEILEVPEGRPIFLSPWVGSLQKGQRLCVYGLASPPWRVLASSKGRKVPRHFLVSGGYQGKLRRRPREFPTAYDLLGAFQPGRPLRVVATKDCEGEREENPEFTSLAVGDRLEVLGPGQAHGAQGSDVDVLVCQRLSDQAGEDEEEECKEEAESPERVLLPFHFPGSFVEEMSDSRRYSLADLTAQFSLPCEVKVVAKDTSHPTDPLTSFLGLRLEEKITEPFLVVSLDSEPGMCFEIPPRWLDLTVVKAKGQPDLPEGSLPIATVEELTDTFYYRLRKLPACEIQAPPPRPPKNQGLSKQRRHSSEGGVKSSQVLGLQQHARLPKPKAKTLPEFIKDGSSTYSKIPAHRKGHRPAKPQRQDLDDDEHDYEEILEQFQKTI
# UniProt Q6NXR4, sequence (Q6NXR4 whole entry, looked up): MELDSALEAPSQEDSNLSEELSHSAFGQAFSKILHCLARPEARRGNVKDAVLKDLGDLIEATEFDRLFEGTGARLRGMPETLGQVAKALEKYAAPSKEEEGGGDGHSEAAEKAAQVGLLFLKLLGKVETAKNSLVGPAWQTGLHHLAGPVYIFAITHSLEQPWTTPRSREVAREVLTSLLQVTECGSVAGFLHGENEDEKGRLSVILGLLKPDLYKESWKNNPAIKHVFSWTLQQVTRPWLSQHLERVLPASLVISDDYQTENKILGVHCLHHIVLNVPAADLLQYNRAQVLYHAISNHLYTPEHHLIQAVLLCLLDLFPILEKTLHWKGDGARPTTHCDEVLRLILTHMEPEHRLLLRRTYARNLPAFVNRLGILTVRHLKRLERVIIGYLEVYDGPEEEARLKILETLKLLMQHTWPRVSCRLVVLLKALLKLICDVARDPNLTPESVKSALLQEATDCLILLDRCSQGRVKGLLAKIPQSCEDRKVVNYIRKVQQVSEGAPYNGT
# UniProt Q6PJ69, sequence (Q6PJ69 whole entry, looked up): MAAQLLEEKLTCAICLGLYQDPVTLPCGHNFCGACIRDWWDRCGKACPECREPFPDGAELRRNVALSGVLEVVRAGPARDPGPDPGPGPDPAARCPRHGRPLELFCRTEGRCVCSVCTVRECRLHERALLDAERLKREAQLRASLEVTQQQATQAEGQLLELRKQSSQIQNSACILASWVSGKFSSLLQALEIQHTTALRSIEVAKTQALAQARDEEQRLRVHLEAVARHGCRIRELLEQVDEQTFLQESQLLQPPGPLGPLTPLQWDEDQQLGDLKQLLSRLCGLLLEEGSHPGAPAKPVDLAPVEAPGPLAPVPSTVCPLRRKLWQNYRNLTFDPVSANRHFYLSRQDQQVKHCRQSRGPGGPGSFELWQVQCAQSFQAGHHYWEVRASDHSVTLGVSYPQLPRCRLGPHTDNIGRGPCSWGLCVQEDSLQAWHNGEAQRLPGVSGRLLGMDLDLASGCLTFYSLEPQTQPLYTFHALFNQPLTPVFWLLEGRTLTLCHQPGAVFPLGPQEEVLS
# UniProt Q8N511, sequence (Q8N511 whole entry, looked up): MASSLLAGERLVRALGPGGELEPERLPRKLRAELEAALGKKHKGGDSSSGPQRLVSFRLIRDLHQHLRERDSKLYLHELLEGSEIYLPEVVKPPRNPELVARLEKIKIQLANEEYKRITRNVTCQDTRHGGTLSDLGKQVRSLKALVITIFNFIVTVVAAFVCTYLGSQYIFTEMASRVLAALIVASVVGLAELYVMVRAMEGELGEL
# UniProt O43156, sequence (O43156 whole entry, looked up): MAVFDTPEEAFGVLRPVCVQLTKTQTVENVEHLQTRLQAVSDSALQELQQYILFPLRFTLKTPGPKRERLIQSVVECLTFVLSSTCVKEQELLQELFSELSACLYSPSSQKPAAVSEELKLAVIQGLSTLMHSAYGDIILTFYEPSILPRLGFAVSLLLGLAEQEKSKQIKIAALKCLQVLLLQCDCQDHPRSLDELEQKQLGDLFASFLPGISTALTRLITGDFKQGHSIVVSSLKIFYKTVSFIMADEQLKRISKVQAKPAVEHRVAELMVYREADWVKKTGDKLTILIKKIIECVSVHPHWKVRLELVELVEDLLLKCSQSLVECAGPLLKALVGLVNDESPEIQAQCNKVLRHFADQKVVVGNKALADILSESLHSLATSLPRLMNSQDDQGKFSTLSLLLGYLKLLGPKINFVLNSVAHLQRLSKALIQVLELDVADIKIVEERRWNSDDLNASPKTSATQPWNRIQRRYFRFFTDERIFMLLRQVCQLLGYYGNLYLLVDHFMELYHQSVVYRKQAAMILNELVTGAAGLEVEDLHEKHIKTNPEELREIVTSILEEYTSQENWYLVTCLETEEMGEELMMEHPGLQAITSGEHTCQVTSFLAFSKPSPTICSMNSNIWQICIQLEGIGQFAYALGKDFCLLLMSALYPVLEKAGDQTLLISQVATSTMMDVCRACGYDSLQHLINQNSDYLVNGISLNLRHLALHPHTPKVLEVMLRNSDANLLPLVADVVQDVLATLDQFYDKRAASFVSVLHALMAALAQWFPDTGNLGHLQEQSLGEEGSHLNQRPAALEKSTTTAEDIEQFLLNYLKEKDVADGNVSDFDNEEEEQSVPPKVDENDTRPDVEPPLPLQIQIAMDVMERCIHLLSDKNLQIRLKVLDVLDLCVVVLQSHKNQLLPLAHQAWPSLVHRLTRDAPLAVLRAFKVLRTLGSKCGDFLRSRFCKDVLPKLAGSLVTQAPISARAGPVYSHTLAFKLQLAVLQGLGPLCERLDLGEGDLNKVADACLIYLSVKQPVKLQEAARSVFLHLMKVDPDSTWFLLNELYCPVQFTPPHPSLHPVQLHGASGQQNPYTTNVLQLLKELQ
# UniProt A6NFQ2, sequence (A6NFQ2 whole entry, looked up): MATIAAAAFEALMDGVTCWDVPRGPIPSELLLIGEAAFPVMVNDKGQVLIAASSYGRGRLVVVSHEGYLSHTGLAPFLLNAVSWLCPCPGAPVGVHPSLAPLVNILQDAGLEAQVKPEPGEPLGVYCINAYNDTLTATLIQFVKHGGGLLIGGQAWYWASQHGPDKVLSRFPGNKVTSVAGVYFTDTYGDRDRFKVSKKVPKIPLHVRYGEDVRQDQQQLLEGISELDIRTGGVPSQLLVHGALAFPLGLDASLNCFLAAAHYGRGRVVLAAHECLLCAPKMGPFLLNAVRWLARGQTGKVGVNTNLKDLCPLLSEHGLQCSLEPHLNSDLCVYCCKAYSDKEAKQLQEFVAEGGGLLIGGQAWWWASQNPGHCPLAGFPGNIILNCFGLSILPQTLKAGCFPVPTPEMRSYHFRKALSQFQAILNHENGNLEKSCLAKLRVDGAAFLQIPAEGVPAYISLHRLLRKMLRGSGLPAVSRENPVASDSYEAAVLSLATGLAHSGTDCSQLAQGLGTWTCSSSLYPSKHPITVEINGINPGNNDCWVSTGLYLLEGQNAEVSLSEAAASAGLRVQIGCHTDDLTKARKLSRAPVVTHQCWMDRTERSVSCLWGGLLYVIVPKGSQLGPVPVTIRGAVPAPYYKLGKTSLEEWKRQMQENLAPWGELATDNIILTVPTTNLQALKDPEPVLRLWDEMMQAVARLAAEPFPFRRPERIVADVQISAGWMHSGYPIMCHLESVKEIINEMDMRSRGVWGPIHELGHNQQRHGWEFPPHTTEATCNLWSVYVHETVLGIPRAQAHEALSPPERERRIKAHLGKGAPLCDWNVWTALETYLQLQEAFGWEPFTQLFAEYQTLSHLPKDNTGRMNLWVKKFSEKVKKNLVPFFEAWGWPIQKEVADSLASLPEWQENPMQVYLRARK
row,Target,log2 fold change
1,UBR4 (UniProt Q5T4S7),-0.003 (inactive)
2,THEMIS2 (UniProt Q5TEJ8),-0.054 (inactive)
3,TOPBP1 (UniProt Q92547),0.099 (inactive)
4,TJP1 (UniProt G3V1L9),-0.007 (inactive)
5,TJP1 isoform 2 (UniProt Q07157),-0.009 (inactive)
6,TRIM65 (UniProt Q6PJ69),0.039 (inactive)
7,TUBB3 (UniProt Q13509),0.01 (inactive)
8,TTI2 (UniProt Q6NXR4),0.024 (inactive)
9,TXNIP (UniProt Q9H3M7),0.087 (inactive)
10,TBC1D2B (UniProt Q9UPU7),-0.008 (inactive)
11,UBXN6 (UniProt Q9BZV1),0.031 (inactive)
12,TYMS (UniProt P04818),0.014 (inactive)
13,UBR5 (UniProt O95071),0.01 (inactive)
14,TMEM199 (UniProt Q8N511),-0.029 (inactive)
15,TPM3 isoform 2 (UniProt P06753),0.056 (inactive)
16,TTI1 (UniProt O43156),0.051 (inactive)
17,TCAF2 (UniProt A6NFQ2),0.042 (inactive)
